According to PubChem BioAssay (NCI):
About 83,000 compounds went through this panel and 20% of them were active in at least one assay; those are over-represented in the sample as a whole.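 Method: cells in 96-well plates; compound added at one concentration; 48 h incubation; percent growth measured; values under 10 scored active.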 Active and inactive are the calls of the source.

Tests used:
Experiment in all cases: NCI-60 one-dose screen, 48 h (100 = growth as untreated, 0 = no growth, -100 = all killed)
Conditions in all cases: 10 µM unless noted
EKVX NSCLC = test system: EKVX NSCLC
SN12C renal = test system: SN12C renal
UO-31 renal = test system: UO-31 renal
ACHN renal = test system: ACHN renal
CAKI-1 renal = test system: CAKI-1 renal
A498 renal = test system: A498 renal
CCRF-CEM leukemia = test system: CCRF-CEM leukemia
MOLT-4 leukemia = test system: MOLT-4 leukemia
SR leukemia = test system: SR leukemia

Measured: growth

CC(C)(O)c1cncc(-c2ccc3ncnc(N4CCc5cc(F)c(Cl)cc54)c3c2)c1
active: EKVX NSCLC -2.39% | UO-31 renal 6.25% | A498 renal -39.6% | MOLT-4 leukemia 0.627%
inactive: SN12C renal 18.6% | ACHN renal 11.3% | CAKI-1 renal 10.6% | CCRF-CEM leukemia 22.2% | SR leukemia 18%

O=C(CCCN1C(=O)/C(=C/c2ccccc2F)SC1=S)N1CCOCC1
inactive: EKVX NSCLC 89.5% | SN12C renal 87.6% | UO-31 renal 72.2% | ACHN renal 78.1% | CAKI-1 renal 89.2% | A498 renal 82.8% | CCRF-CEM leukemia 71.6% | MOLT-4 leukemia 91.3% | SR leukemia 68%

O=C(O)CCCCCN1C(=O)/C(=C/c2ccc(O)c(O)c2)SC1=S
inactive: EKVX NSCLC 97% | SN12C renal 98.5% | UO-31 renal 90.4% | ACHN renal 109% | CAKI-1 renal 102% | A498 renal 101% | CCRF-CEM leukemia 105% | MOLT-4 leukemia 106% | SR leukemia 107%

COc1cc(OC)c(C2SCC(=O)N2Nc2ncnc3ccccc23)cc1OC (configuration not stated)
inactive: EKVX NSCLC 100% | SN12C renal 103% | UO-31 renal 89.7% | ACHN renal 106% | CAKI-1 renal 94% | A498 renal 81.8% | CCRF-CEM leukemia 107% | MOLT-4 leukemia 105% | SR leukemia 104%

CSCCC(C(=O)O)N1C(=O)/C(=C/c2ccc(O)c(O)c2)SC1=S (configuration not stated)
inactive: EKVX NSCLC 96.2% | SN12C renal 99.2% | UO-31 renal 89.3% | ACHN renal 99.9% | CAKI-1 renal 95.6% | A498 renal 85.3% | CCRF-CEM leukemia 105% | MOLT-4 leukemia 108% | SR leukemia 103%

CC(=O)Oc1ccccc1C(=O)Nc1ccc(C(=O)/C=C/c2ccncc2)cc1
active: ACHN renal 0.759% | SR leukemia -15.2%
inactive: EKVX NSCLC 71.7% | SN12C renal 33.5% | UO-31 renal 44.4% | CAKI-1 renal 62.6% | A498 renal 100% | CCRF-CEM leukemia 10.2% | MOLT-4 leukemia 23.1%

Cc1ccc(C(=O)Nc2cccc(C(F)(F)F)c2)cc1Nc1nc(-c2cnccn2)nc2c1cnn2C
inactive: EKVX NSCLC 77.3% | SN12C renal 64.7% | UO-31 renal 37.8% | ACHN renal 53% | CAKI-1 renal 48.9% | A498 renal 53.9% | CCRF-CEM leukemia 78.2% | MOLT-4 leukemia 43.1% | SR leukemia 39.5%

O=C1Nc2cc(Cl)ccc2/C1=C\c1ccc(OCc2ccc([N+](=O)[O-])cc2)cc1
inactive: EKVX NSCLC 82.5% | SN12C renal 79.5% | UO-31 renal 50.7% | ACHN renal 43% | CAKI-1 renal 64.6% | A498 renal 81% | MOLT-4 leukemia 97.4% | SR leukemia 87.5%
active: CCRF-CEM leukemia 5.4%

Clc1ccc2oc3c(NCCCN4CCOCC4)c4ccccc4nc3c2c1
active: A498 renal -2.14% | MOLT-4 leukemia 4.08% | SR leukemia 1.91%
inactive: EKVX NSCLC 37.9% | SN12C renal 19.6% | UO-31 renal 24.2% | ACHN renal 13.4% | CAKI-1 renal 12.8% | CCRF-CEM leukemia 27.6%

COc1ccc(-c2csc(N/N=C/c3c(-c4ccc(S(C)(=O)=O)cc4)nc4ccccn34)n2)cc1
inactive: EKVX NSCLC 106% | SN12C renal 105% | UO-31 renal 87% | ACHN renal 102% | CAKI-1 renal 93.4% | A498 renal 85.9% | CCRF-CEM leukemia 94.2% | MOLT-4 leukemia 92.4% | SR leukemia 94.5%

O=C(CN1CCOCC1)NNc1ncnc2ccccc12
inactive: EKVX NSCLC 85.7% | SN12C renal 89.4% | UO-31 renal 71.5% | CAKI-1 renal 93.9% | A498 renal 111% | CCRF-CEM leukemia 13.8% | MOLT-4 leukemia 74.6% | SR leukemia 68.3%
active: ACHN renal -91%

N#Cc1nc(-c2ccccc2)oc1S(=O)(=O)N1CCN(CCc2ccccn2)CC1
inactive: EKVX NSCLC 89% | SN12C renal 77.2% | CAKI-1 renal 54.3% | A498 renal 112%
active: UO-31 renal -42.3% | ACHN renal -95.4% | CCRF-CEM leukemia 1.54% | MOLT-4 leukemia 0.215% | SR leukemia -19.2%

COc1ccc(-c2cc(C(=O)N=Nc3c(O)[nH]c4ccccc34)c3ccccc3n2)cc1OC
inactive: EKVX NSCLC 91.9% | SN12C renal 94.6% | UO-31 renal 85.2% | ACHN renal 102% | CAKI-1 renal 94.9% | A498 renal 82.1% | CCRF-CEM leukemia 100% | MOLT-4 leukemia 102% | SR leukemia 102%

Clc1ccc(Cc2nnc3sc(-c4cccnc4)nn23)cc1
inactive: EKVX NSCLC 85.2% | SN12C renal 100% | UO-31 renal 71.7% | ACHN renal 96.8% | CAKI-1 renal 84% | A498 renal 83.9% | CCRF-CEM leukemia 98.9% | MOLT-4 leukemia 97.2% | SR leukemia 91.1%

CN(C)CCCOc1c2ccc(Cl)cc2nc2c1oc1ccccc12
inactive: SN12C renal 18%
active: EKVX NSCLC -41.6% | UO-31 renal -51.9% | ACHN renal -6.02% | CAKI-1 renal 1.08% | A498 renal -91.8% | CCRF-CEM leukemia 0.191% | MOLT-4 leukemia -17% | SR leukemia -34.2%

Cc1cccc2sc(/N=C(\N)C(Cl)(Cl)Cl)nc12
inactive: EKVX NSCLC 71% | SN12C renal 110% | UO-31 renal 90.5% | ACHN renal 98.4% | CAKI-1 renal 85.3% | A498 renal 92.7% | CCRF-CEM leukemia 107% | MOLT-4 leukemia 103% | SR leukemia 100%

Clc1ccc2c(NCCCn3ccnc3)c3oc4ccc(Cl)cc4c3nc2c1
inactive: EKVX NSCLC 46.7% | SN12C renal 79.3% | UO-31 renal 44% | ACHN renal 44.4% | CAKI-1 renal 60.5% | A498 renal 45.9% | CCRF-CEM leukemia 57.2% | MOLT-4 leukemia 77%
active: SR leukemia -11.2%

CS(=O)(=O)c1ccc(-c2nc3ccccn3c2/C=N/Nc2nc(-c3ccc(Br)cc3)cs2)cc1
inactive: EKVX NSCLC 97.8% | SN12C renal 103% | UO-31 renal 84.8% | ACHN renal 103% | CAKI-1 renal 96.9% | A498 renal 78% | CCRF-CEM leukemia 90.8% | MOLT-4 leukemia 94% | SR leukemia 95.1%

C[C@@H](Nc1c(C#N)cnc2ccc(-c3cnc(N)nc3)cc12)c1ccccc1
active: EKVX NSCLC 4.11% | UO-31 renal 4.65% | ACHN renal 6.57% | CAKI-1 renal 1.83% | A498 renal -37.8% | MOLT-4 leukemia 0.24% | SR leukemia 7.92%
inactive: SN12C renal 11.8% | CCRF-CEM leukemia 14%

COc1ccc(-c2nn3c(-c4ccccc4F)nnc3s2)cc1
inactive: EKVX NSCLC 70% | SN12C renal 58.2% | UO-31 renal 65% | ACHN renal 78.1% | CAKI-1 renal 50.7% | A498 renal 16.4% | CCRF-CEM leukemia 58.5% | MOLT-4 leukemia 35.1% | SR leukemia 15.4%

Clc1ccc2oc3c(NCCCn4ccnc4)c4ccccc4nc3c2c1
inactive: EKVX NSCLC 73.8% | SN12C renal 38.4% | UO-31 renal 30% | CAKI-1 renal 30.6% | A498 renal 14.3% | CCRF-CEM leukemia 19.4%
active: ACHN renal 9.12% | MOLT-4 leukemia 7.69% | SR leukemia -5.22%

O=C1/C(=C/C2=Cc3ccccc3OC2)SC(=S)N1c1ccc(F)cc1
inactive: EKVX NSCLC 94.7% | SN12C renal 93% | UO-31 renal 86.3% | ACHN renal 76% | CAKI-1 renal 90.6% | A498 renal 71.6% | CCRF-CEM leukemia 109% | MOLT-4 leukemia 108% | SR leukemia 97.2%

Cc1cccc2sc(/N=C(\N)C(Br)Br)nc12
active: ACHN renal -13.5% | CAKI-1 renal 3.85% | CCRF-CEM leukemia 1.81% | SR leukemia -23.6%
inactive: EKVX NSCLC 19.9% | SN12C renal 18.2% | UO-31 renal 30.6% | A498 renal 38.7%

CC(=O)Oc1ccccc1C(=O)Nc1ccc(C(=O)/C=C/c2cccs2)cc1
inactive: EKVX NSCLC 103% | SN12C renal 104% | UO-31 renal 105% | CAKI-1 renal 96.2% | A498 renal 80.7% | CCRF-CEM leukemia 99.7% | MOLT-4 leukemia 104% | SR leukemia 93.9%

c1ccc2c(NCCCn3ccnc3)c3oc4ccccc4c3nc2c1
active: EKVX NSCLC 3.11% | SN12C renal -10.8% | UO-31 renal 0.573% | ACHN renal -7.51% | CAKI-1 renal -8.49% | A498 renal -18.2% | MOLT-4 leukemia -3.87% | SR leukemia -2.89%
inactive: CCRF-CEM leukemia 15%

COc1cc(OC)c(C2C(Cl)C(=O)N2Nc2ncnc3ccccc23)cc1OC (configuration not stated)
inactive: EKVX NSCLC 95.3% | SN12C renal 98.3% | UO-31 renal 78.8% | ACHN renal 90.5% | CAKI-1 renal 91.8% | A498 renal 97.2% | CCRF-CEM leukemia 102% | MOLT-4 leukemia 105% | SR leukemia 104%

OC1CCN(CCCOc2c3ccccc3nc3c2oc2ccccc23)CC1
active: EKVX NSCLC -13.7% | SN12C renal -1.2% | UO-31 renal -34.4% | ACHN renal -39% | CAKI-1 renal -36.7% | A498 renal -78.8% | CCRF-CEM leukemia 6.02% | SR leukemia -3.77%

CN(C)CCCOc1c2ccccc2nc2c1oc1ccc(Cl)cc12
active: UO-31 renal 4.84% | ACHN renal 1.64% | CAKI-1 renal -6.35% | A498 renal -6.15% | MOLT-4 leukemia -1.53% | SR leukemia -26.7%
inactive: EKVX NSCLC 12.4% | SN12C renal 12.4% | CCRF-CEM leukemia 16.8%

CN(C)S(=O)(=O)c1oc(-c2ccccc2)nc1C#N
inactive: EKVX NSCLC 78.3% | SN12C renal 72.4% | CAKI-1 renal 53.7% | A498 renal 65.6%
active: UO-31 renal -51% | ACHN renal -83.9% | CCRF-CEM leukemia 1.79% | MOLT-4 leukemia -13.1% | SR leukemia -19.7%

NC(=O)c1cc(-c2ccc3ncnc(N4CCc5cc(F)c(Cl)cc54)c3c2)cnc1N
inactive: EKVX NSCLC 13.6% | SN12C renal 23.4% | UO-31 renal 22.3% | ACHN renal 23.1% | CAKI-1 renal 19.9% | CCRF-CEM leukemia 21% | SR leukemia 18.5%
active: A498 renal -68.3% | MOLT-4 leukemia -11.8%
